Out of some 66,000 compounds screened, about 960 (1.5%) showed an effect of 50% or more. Only a selection was taken, and strong results are over-represented in it overall.

The subject of the test is Trypanosoma brucei. Description: Trypanosoma brucei 72 hour study. The arrangement: scale not given: in the data most compounds retested in dose-response had high values. It is filed as functional, organism-based.

Consider `Cn1cc(CNC2CCc3c(ccc(=O)n3Cc3ccncc3)C2)cn1.O=C(O)C(F)(F)F.O=C(O)C(F)(F)F` (stereo not drawn), for which the “Percent Effect” value (30.3 µM, […]) is recorded as 3.089%. Regarding `CCc1cc(N(C)Cc2ccncn2)n2nc(C)c(C)c2n1`, the “Percent Effect” value (30 µM, 30.03 µM) came out at 25.26%.

For the molecule `CCc1cc(N(C)Cc2ccnc(C)c2)n2nc(C)c(C)c2n1`, the “Percent Effect” value (30 µM, 30.03 µM) is -13.68%. For `CCc1cc(N(C)Cc2ccno2)n2nc(C)c(C)c2n1`, the “Percent Effect” value (30 µM, 30.03 µM) is reported as 69.73%. Take `CC(=O)N1CCCN(C(=O)c2ccc(=O)n(C)c2)c2ccccc21`: the “Percent Effect” value (30.3 µM, […]) was -14.08%. As for `Cn1cc(N2CC3(CCN(CC4CC4)CC3)OCC2=O)cn1.O=C(O)C(F)(F)F`, the “Percent Effect” value (30 µM, 30.03 µM) is listed as -14.55%. Take `O=C(NCCC1=CCCCC1)c1n[nH]c2c1CCCC2`: the “Percent Effect” value (30.3 µM, […]) was found to be 9.564%. For `Cc1cc(C(=O)N2CCN(C)CC2)nn1CC(=O)NCc1cccs1.Cl`, the “Percent Effect” value (30.3 µM, […]) is on record as 4.887%. With `CN1CCc2c(C#N)c(NCC3CCCO3)n3cnnc3c2C1.Cl` (stereo not drawn), the “Percent Effect” value (30 µM, 30.03 µM) was -22.69%.

As for `CC(NC(=O)CSCC(N)=O)c1ccccc1Oc1ccccc1` (stereo not drawn), the “Percent Effect” value (30.3 µM, […]) stood at 5.896%.

As for `CN1[C@H](CN2CCCC2)C[C@@H]2CN(C(=O)c3cccn3C)CC[C@@H]21.O=C(O)C(F)(F)F.O=C(O)C(F)(F)F`, where the note is “30.3 µM, […]”, the “Percent Effect” value is 14%. With `O=S(=O)(Nc1cnn(C2CCOCC2)c1)c1ccc(F)c(F)c1`, where the note is “30 µM, 30.03 µM”, the “Percent Effect” value stood at 51.53%.

In the case of `O=C(O)c1cc(S(=O)(=O)Nc2cnn(C3CCOCC3)c2)ccc1F`, the “Percent Effect” value (30 µM, 30.03 µM) is reported as -3.686%. With `Cc1ccc(S(=O)(=O)Nc2cnn(C3CCOCC3)c2)cc1C`, the “Percent Effect” value (30 µM, 30.03 µM) is listed as -12.07%.

On to `CC(C)CS(=O)(=O)N1CCC2(CN(c3ccsc3)C(=O)CN2C)C1.O=C(O)C(F)(F)F` (stereo not drawn), for which, where the note is “30 µM, 30.03 µM”, the “Percent Effect” value is -44.48%. The same measure, in the same setting: to `O=C(CCn1ccccc1=O)Nc1ccc(C(=O)O)cc1` belongs 4.206%. As for `Cl.NCCC(=O)Nc1ccc(-c2ccccc2)cc1`, the “Percent Effect” value by setting is: (30.3 µM, […]) 22.23%; (10 mM, 10 mM as filed; unlikely as a test dose) 97.12%. With `CC(=O)Nc1ccc(-c2ccccc2NC(=O)CN)cc1`, the “Percent Effect” value (30 µM, 30.03 µM) is -52.76%. `O=C(O)C(F)(F)F.O=C([C@H]1C[C@H]2OCC[C@H]2N(CC2CC2)C1)N1CCCCO1`: under “30.3 µM, […]”, the “Percent Effect” value was -275.5%.

For the molecule `O=C(O)C(F)(F)F.O=C1COC2(CCN(Cc3ccsc3)CC2)CN1`, the “Percent Effect” value (30 µM, 30.03 µM) is reported as -11.85%.

`CS(=O)(=O)NCC1CCCN(Cc2ccccc2F)C1` (stereo not drawn): for the setting “30 µM, 30.03 µM”, the “Percent Effect” value is recorded as -12.86%. As for `COC1CCN(C(=O)C2CCCC2)CC(=O)N(C)c2ccccc21` (stereo not drawn), the “Percent Effect” value (30.3 µM, […]) is reported as -34.54%. On the same count and under the same terms, to `COC1CN(C(=O)Nc2ccccc2)CCC(=O)N(C)c2ccccc21` (stereo not drawn) belongs -31.75%. For `COC1CCN(C(=O)Nc2ccccc2)CC(=O)N(C)c2ccccc21` (stereo not drawn), the “Percent Effect” value (30.3 µM, […]) was 83.76%. For `COCCOc1cccc(CNCc2c(C)nn(C)c2N(C)C)c1`, the “Percent Effect” value (10 µM) is -49.16%. For `Cc1nc(C)n(CC2CCCN(c3ncnc4ccccc34)C2)n1` (stereo not drawn), the “Percent Effect” value (30.3 µM, […]) turned out to be 12.87%.

Consider `Cc1nc(C)n(CC2CCCN(c3ncnc4[nH]ccc34)C2)n1` (stereo not drawn), for which the “Percent Effect” value (30 µM, 30.03 µM) is reported as 50.76%. Turning to `Cc1nc(C)n(CC2CN(c3ncnc4[nH]ccc34)CCO2)n1` (stereo not drawn), the “Percent Effect” value (30 µM, 30.03 µM) is recorded as 20.56%. As to `CC(C)NC(=O)[C@@]12CCO[C@@H]1CCN(Cc1ccco1)C2.O=C(O)C(F)(F)F`, the “Percent Effect” value (30.3 µM, […]) was -46.6%. For `COc1cc(C)c(-c2ccc(F)c3c2OC(CN)C3)cc1C` (stereo not drawn), the “Percent Effect” value (30 µM, 30.03 µM) is given as -14.37%. As to `CCN1CCn2c(C)cnc2C12CCN(C(=O)N(C)C)CC2.O=C(O)C(F)(F)F.O=C(O)C(F)(F)F`, under “30.3 µM, […]”, the “Percent Effect” value is -17.98%. With `CC(C)(C)c1cnc(CN2CCC[C@H]2CO)o1`, where the note is “30 µM, 30.03 µM”, the “Percent Effect” value is 19.26%. Turning to `Cc1nc(C)n(CC2CCCN2Cc2ncc(C(C)(C)C)o2)n1` (stereo not drawn), the “Percent Effect” value (30.3 µM, […]) amounted to 101.7% and the “Percent Effect” value (10 mM, 10 mM as filed; unlikely as a test dose) is given as -27.43%. With `CCC1CCCCN1Cc1ncc(C(C)(C)C)o1` (stereo not drawn), the “Percent Effect” value (30.3 µM, […]) was 100.3% and the “Percent Effect” value (10 mM, 10 mM as filed; unlikely as a test dose) is reported as -33.47%.

As for `Cc1cc(C)n(CC2CCCN2Cc2ncc(C(C)(C)C)o2)n1` (stereo not drawn), the “Percent Effect” value (30.3 µM, […]) was determined as 1.727% and the “Percent Effect” value (10 mM, 10 mM as filed; unlikely as a test dose) is -8.311%. Regarding `Cc1nc(C)n(CC2CCCCN2Cc2ncc(C(C)(C)C)o2)n1` (stereo not drawn), the “Percent Effect” value (30 µM, 30.03 µM) worked out at 13.64%.

As to `CC(C)(C)c1cnc(CN2CCCCC2Cn2cccn2)o1` (stereo not drawn), the “Percent Effect” value reads like this: (30.3 µM, […]) -24.92%; (10 mM, 10 mM as filed; unlikely as a test dose) -80.62%. Turning to `Br.Cc1ccc(C(=O)CN(C2=NCCCCC2)c2ccccc2)cc1`, the “Percent Effect” value (30 µM, 30.03 µM) was -7.636%. The same measure, in the same setting: to `COc1ccc(-c2c[nH]c([C@@H]3COCCN3)n2)cc1` belongs -38.08%. For the molecule `O=C(O)C(F)(F)F.O=C(c1cnccn1)N1CCCC2(CCN(Cc3ccsc3)CC2)C1`, the “Percent Effect” value (30.3 µM, […]) worked out at -8.407%.

For `Cc1ccc(CN2CCc3onc(C(=O)N4CCCC4)c3C2)o1.O=C(O)C(F)(F)F`, the “Percent Effect” value (30.3 µM, […]) is listed as 0.525%. Consider `COC(=O)C(CCSC)NC(=O)Cc1c(C)nn(-c2ccccc2)c1C` (stereo not drawn), for which the “Percent Effect” value (30.3 µM, […]) stood at 100.4%. Regarding `COc1cccc(CN2CCCCCC2c2cccc(C)c2)c1O` (stereo not drawn), the “Percent Effect” value (30 µM, 30.03 µM) is on record as -7.245%. As to `O=C(Nc1ccccc1Cl)N1CCN(CC2CC2)[C@@H]2CS(=O)(=O)C[C@@H]21`, the “Percent Effect” value (30 µM, 30.03 µM) is reported as -39.32%.

For `Cc1cc(C(=O)N2CC[C@@H](N(C)C)[C@@H]2Cc2ccccc2)no1.O=C(O)C(F)(F)F`, the “Percent Effect” value (30.3 µM, […]) is 3.974%. `Cc1ccoc1C(=O)N1C[C@H]2CCC[C@@]2(COCc2ccncc2)C1.O=C(O)C(F)(F)F`: for the setting “30 µM, 30.03 µM”, the “Percent Effect” value is on record as 58.51%. Take `Cc1ccc(-c2nc(CNC(C)CCO)[nH]c2-c2ccccn2)cc1` (stereo not drawn): the “Percent Effect” value (30 µM, 30.03 µM) is given as -54.5%.

For `CC[C@@H](CO)Nc1nccc(-c2c[nH]c3cc(C(=O)OC)ccc23)n1`, for the setting “30.3 µM, […]”, the “Percent Effect” value is recorded as 72.65%.

In the case of `Cc1nc(-c2ncc(C(=O)NCCNc3ncccc3C)c(O)n2)cs1`, the “Percent Effect” value (30 µM, 30.03 µM) is on record as -1.041%.

`Cc1cccc(CN2C[C@@H]3CN(C(=O)c4ccco4)C[C@@H]3C2=O)n1.O=C(O)C(F)(F)F`: under “30.3 µM, […]”, the “Percent Effect” value is -11.66%. Regarding `Cc1ccc(C2COCCN2C(=O)c2ccc(N(C)C)cc2)o1` (stereo not drawn), the “Percent Effect” value (30 µM, 30.03 µM) is 5.525%. Regarding `O=C(CN1CC(c2nc(Cc3ccccc3)no2)C1)NCC1CCCO1.O=C(O)C(=O)O` (stereo not drawn), the “Percent Effect” value (30.3 µM, […]) is recorded as 6.981%.

`CCCNC(=O)C1CCN(CC(O)c2ccc(C(F)(F)F)cc2)CC1` (stereo not drawn): under “30.3 µM, […]”, the “Percent Effect” value was 11.33%. On to `Cc1ccc(CN(Cc2ccccn2)C2CC(C)(C)NC(C)(C)C2)s1.O=C(O)CC(O)(CC(=O)O)C(=O)O`, for which the “Percent Effect” value (30.3 µM, […]) is given as 71.04%. `O=C(O)C(F)(F)F.O=C(c1cccc(Cl)c1)N1CCCn2c(CN3CCCCC3)nnc2C1`: the “Percent Effect” value (30 µM, 30.03 µM) is 5.337%.

Take `Fc1cnc(N2CCCC3(COCCN(c4nccs4)C3)C2)nc1.O=C(O)C(F)(F)F.O=C(O)C(F)(F)F` (stereo not drawn): for the setting “30 µM, 30.03 µM”, the “Percent Effect” value was found to be 60.81%. Same read-out and setting: under `COCCN1CCC(CNC(=O)CCc2cc(F)ccc2F)C1` (stereo not drawn) stands -4.617%. Consider `Cc1nccc(NCc2cncc3c2CCN(CC2CCOC2)C3)n1.Cl.Cl` (stereo not drawn), for which the “Percent Effect” value (30.3 µM, […]) is on record as -74.45%. Regarding `O=C(NCc1ccc2c(c1)OCO2)c1ccc(N2CCCCCC2)nc1`, the “Percent Effect” value (30 µM, 30.03 µM) came out at -3.476%. For the molecule `O=C1CC(N(C(=O)c2csc(-c3ccccc3)n2)C2CC2)C(=O)N1` (stereo not drawn), for the setting “30 µM, 30.03 µM”, the “Percent Effect” value came out at 9.836%. On to `Cc1ccc(N(C)C2CCN(C(=O)c3ccsc3)CC2)nn1`, for which the “Percent Effect” value (30 µM, 30.03 µM) is listed as 59.68%. For `Fc1cnc(N2C[C@@H]3COC[C@]3(COc3ccccn3)C2)nc1.O=C(O)C(F)(F)F.O=C(O)C(F)(F)F`, under “30.3 µM, […]”, the “Percent Effect” value is on record as -2.43%. Turning to `O=C(CCc1ccco1)N1CCCC(n2cccn2)C1` (stereo not drawn), the “Percent Effect” value (30.3 µM, […]) is on record as 12.32%.

The values are drawn from ChEMBL document CHEMBL3988442, “University of Dundee, Small-Polar-MMV Screening Library” (2021).
